MCF10A rereplic: A quantitative high throughput screen for small molecules that induce DNA re-replication in MCF 10a normal breast cells. MCF 10A DNA re-replication, Hoechst nuclear intensity, 48 h. Potency, µM (doses to about 46.1 µM), for inactives: at the top dose activity, positive = re-replication, most hits filed as activators. 2.9% of 350,000 active. AID 624296, 2012; also: % of control where 0% means no effect; nearly all actives have a fitted effect of over 50% in size
KB-V1 cytotox: qHTS assay for MDR1-selective chemotherapeutics: Primary screen using the drug-selected MDR subline cells KB-V1. Potency, µM (titrated, usually from 46.1 µM), actives largely listed as cytotoxic. 3.4% of 400,000 active. AID 1347076, 2019. KB-V1 MDR cells viability, CellTiter-Glo, 72 h; also: % is scaled to controls: 0 for no effect and ±100 for the full control effect; nearly all actives have a fitted effect of over 60% in size
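Drug-selected KB-V1 cells, grown in DMEM lacking phenol red with 10% FBS, receive compound titrations; after three days at 37 degrees C, surviving cell ATP is quantified by CellTiter-Glo luminescence and responses normalized and curve-fitted.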
KB-3-1 tox: qHTS assay for MDR1-selective chemotherapeutics: Primary screen using the parental adenocarcinoma cell KB-3-1. KB-3-1 viability, CellTiter-Glo ATP luminescence, 72 h. Potency, µM (titrated, usually from 46.1 µM), hits mostly cytotoxic. 1.4% of 400,000 active. AID 1347075, 2019; also: % is scaled to controls: 0 for no effect and ±100 for the full control effect; nearly all actives have a fitted effect of over 60% in size
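KB-3-1 parental drug-naive adenocarcinoma cells in DMEM/10% FBS, incubated 72 h at 37 C with pin-transferred compounds across a concentration series. Viability by CellTiter-Glo luminescence; concentration-response curves fitted after normalization.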
SW480 rerep: A quantitative high throughput screen for small molecules that induce DNA re-replication in SW480 colon adenocarcinoma cells. AID 624297, 2012. Potency, µM (top dose mostly 46.1 µM), for inactives: at the highest dose re-replication activation, hits mostly activators. 1.8% of 340,000 active. SW480 DNA re-replication, Hoechst DNA content imaging, 48 h; also: % of control where 0% means no effect; nearly all actives have a fitted effect of over 55% in size
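First, 250 cells per well were seeded. Next, compound or vehicle (23 nL) was pinned in, plates sat 48 hr at 37 C. Finally Hoechst was added for 40 min before fluorescence scanning.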
HT1080 IDH1KD tx: qHTS for induction of synthetic lethality in tumor cells producing 2HG: qHTS for the HT-1080-IDH1KD cell line; HT-1080 IDH1 knockdown viability, ATP luminescence, 48 h; Potency, µM (top dose mostly 46.1 µM), for the others: at the top dose activity, negative = toxicity, usual class: cytotoxic; 2% of 360,000 active;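 also: 0% = DMSO wells and -100% = cell-free medium wells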
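In this qHTS, HT-1080 cells depleted of IDH1 are exposed for 48 h at 37 °C to compound titrations. Toxicity is scored from CellTiter-Glo luminescence, with DMSO as full viability and medium alone as none.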
HT1080NT lethal: qHTS for induction of synthetic lethality in tumor cells producing 2HG: qHTS for the HT-1080-NT fibrosarcoma cell line; HT-1080-NT fibrosarcoma viability, CellTiter-Glo ATP luminescence, 48 h; Potency, µM (highest dose often 46.1 µM), inactives show at the top dose activity, negative = less viability, hits mostly cytotoxic; 1.6% of 360,000 active; AID 686970, 2013;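 also: NT is the 2HG producing partner of a matched IDH1 knockdown line; 0% = DMSO-treated cells and -100% = media-only wells without cells; nearly all actives have a fitted effect of over 55% in size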
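Compounds were tested in concentration-response format on HT-1080-NT cells for 48 hours at 37 degrees C. Cell viability came from CellTiter-Glo luminescence; curves were classified by r2, response magnitude and activity.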
Numbers without * were called inactive; i = inactive; ? = inconclusive; / = no result given; [ ] = another dose, or the depositor's remark. Shown are actives, neighbours in structure and some others; about 8% of the full set was active somewhere. Calls follow the shape of the dose curve; as a rule, active = well fitted curve in the direction sought with a large enough effect; inconclusive = small, poorly fitted or top-dose-only effect, or another doubt; inactive = no such curve, though single readings can be large; an effect the other way counts as inactive or inconclusive. Potency is read from the fitted curve at half-maximal effect.

SMILES	MCF10A rereplic	KB-V1 cytotox	KB-3-1 tox	SW480 rerep	HT1080 IDH1KD tx	HT1080NT lethal
C=CCc1ccc(OCC(O)CN2CCC(Cc3ccccc3)CC2)c(OC)c1 (stereo not given)	7%	21µM*	i	?	-9%[9.24 µM]	?
O=[N+]([O-])c1ccc(-c2cn3nc(-c4ccccc4)c(-c4ccccc4)nc3n2)cc1	3.7µM*	i	i	?	28%	?
O=C(Nc1ccn(-c2ccccc2)n1)c1ccc(Cl)cc1	?	18µM*	i	-1%	-17%	-3%
CCOC(=O)N1CCN(c2cc3[nH]c(=S)[nH]c3cc2F)CC1	-1%	i	i	2%	26%	9%
Cc1ccc(C)c(NC(=O)Cn2c(SCC(=O)NCc3ccccc3)nc3ccccc32)c1	/	i	i	/	/	/
Cc1nc2ccccn2c1C(=O)/C=C/c1ccc(F)cc1	?	16µM*	16µM*	?	-1%	-25%
CCNC(=S)N/N=C(\C)c1cc2ccccc2o1	-4%	i	i	-2%	9%	10%
Cc1ccc(-c2cc(-c3ccc4c(c3)NC(=O)CO4)nc3c2COc2ccccc2-3)cc1	/	i	i	/	/	/
Cc1ccc(C)c(Nc2nc(NCc3ccco3)nc3nccnc23)c1	/	i	i	/	/	/
Cc1ccc(S(=O)(=O)N(C)C)cc1NC(=O)C(C)Sc1ccccc1 (stereo not given)	19%	i	i	-5%	-3%	-5%
Cc1cc2c(C)cc(=O)oc2c2c1NCCC2	13µM*	i	i	?	-30%	-4%
O=C(CCc1ccccc1)NNC(=O)Nc1ccc(Br)cc1	0%	i	i	3%	1%	4%
CCOC(=O)/C=c1\s/c(=C\c2ccc(C(=O)OC)cc2)c(=O)n1CC(=O)Nc1ccccc1	?	i	i	11%	15%	21%
Cc1ccc(NC(=O)CSc2nnnn2-c2ccc3c(c2)OCO3)cc1C	16µM*	i	i	?	-8%	-7%
CCOC(=O)c1cccc(C(=O)Oc2ccccc2)n1	21µM*	i	i	0%	-3%	9%
Cc1ccc(C)c2[nH]c(=O)c(CN(Cc3ccco3)C(=O)Nc3ccccc3)cc12	28%	i	i	-1%[9.22 µM]	-26%	-14%
CN(Cc1ccc(Cl)c(Cl)c1)C(c1cc2ccccc2o1)c1nnnn1C(C)(C)C (stereo not given)	/	15µM*	?	/	?	-18%
CCn1cc(C(=O)NCCc2ccc(C)cc2)c(=O)c2cc(S(=O)(=O)N3CCc4ccccc4C3)ccc21	/	i	i	/	/	/
CC1C/C(=N\Nc2ccc(S(N)(=O)=O)cc2[N+](=O)[O-])CC(C)(C)C1 (stereo not given)	21µM*	i	i	10%	?	?
CCOC(=O)c1c(C)n(-c2ccc(C)cc2)c2ccc(OCC(O)CNCCCO)cc12 (stereo not given)	?	?	i	2%	23µM*	?
CSc1nc2sc3c(c2c(=O)n1Cc1ccccc1)CCC(C(C)(C)C)C3 (stereo not given)	/	?	i	/	/	/
Cc1nonc1OCC(C)(COc1nonc1C)NC(=O)c1ccc(Cl)cc1	-1%	4.1µM*	?	0%	-28%	?
COC(=O)c1ccccc1NC(=S)N(Cc1ccc2c(c1)OCO2)Cc1cc2cc(OC)ccc2[nH]c1=O	?	18µM*	i	/	-3%	1%
Cn1nnnc1Sc1ncnc2scc(-c3ccccc3Br)c12	19%	i	i	?	/	/
CC1=C(C(=O)N(C)C)CC(CC(=O)NC2CCCC2)C(=O)N1Cc1ccccc1 (stereo not given)	/	i	i	/	1%	11%
SMILES	MCF10A rereplic	KB-V1 cytotox	KB-3-1 tox	SW480 rerep	HT1080 IDH1KD tx	HT1080NT lethal
Cc1c(N2C(=O)/C(=C/c3ccccc3)SC2=S)c(=O)n(-c2ccccc2)n1C	19%	i	i	-1%[9.22 µM]	?	?
CC1=C(CC(=O)c2ccccc2)C(=O)c2ccccc2C1=O	?	10µM*	?	?	?	?
O=C(Cn1cc(COc2ccc(Br)cc2[N+](=O)[O-])nn1)c1ccc(O)cc1	14%	i	i	9.2µM*	-1%	-1%
COC(=O)C1=C[C@@H](C(=O)OC)[C@@H]2C3=C(C(=O)[C@@]2(C)NC(=O)c2ccccc2)[C@H](C)n2c(=O)n(C)c(=O)n2[C@@H]3C1	4%	i	i	?	0%	13%
CC1(C)CC(=O)C2=C(C1)c1c(ccc3ncccc13)NC2c1cccs1 (stereo not given)	9.2µM*	5.8µM*	3.7µM*	?	4.1µM*	3.3µM*
CCOc1ccc(NC(=O)Nc2cc(C(C)C)c(O)cc2C)cc1	10%	i	i	2%	0%	-12%
O=C(Nc1cccc(-c2csc(Nc3ccc(Cl)cc3)n2)c1)c1cc([N+](=O)[O-])cc(C(F)(F)F)c1	9.2µM*	i	?	6%	4%	1%
O=C(Nc1ccc(F)cc1)c1oc2ccccc2c1NC(=O)C12CC3CC(CC(C3)C1)C2	/	i	i	/	/	/
CCc1ccc(C(=O)c2cn(CC(=O)Nc3ccc(OC)c(OC)c3)c3ccc(C)cc3c2=O)cc1	/	i	i	/	/	/
Cc1ccc(C(=O)/C=C\NCc2ccccc2)cc1	?	i	i	-10%	4%	7%
COc1ccc2[nH]c3c(N4CCc5ccccc5C4)ncnc3c2c1	3.7µM*	2.6µM*	2.6µM*	?	10µM*	2.3µM*
COc1ccc(C2c3cccn3CCN2S(=O)(=O)c2ccccc2[N+](=O)[O-])cc1OC (stereo not given)	/	i	?	/	/	/
CC(c1ccon1)N(C)C(=O)CCc1nnc(C2(c3ccc(Cl)cc3)CCC2)o1 (stereo not given)	0.58µM*	?	i	4%	7%	-2%
O=C(NCCN1CCOCC1)c1cc(-c2cccs2)on1	-6%	16µM*	i	-4%	?	?

Screening results as filed in PubChem.
